In PubChem BioAssay AID434970 (Sanford-Burnham Center for Chemical Genomics, 2010):
Hit rate of the full screen: of about 11,000 compounds, about 310 (2.8%) were called active. The sample holds actives, similar compounds and a random draw of the others, so the mix is not that of the screen. No stated cut-off is given here; in the data, active means activity change below about -85%; inactive means the rest.

tested on: intestinal alkaline phosphatase [Mus musculus]; test: mouse intestinal phosphatase enzyme activation – biochemical, luminescence, single concentration, confirmation (AID 434970); conditions: purified mouse IAP, CDP-Star luminescence, 30 min, at 10 µM; activation factor: measured here: IAP activation factor, stronger effect = higher value; activity change, negative = activation: stronger effect = lower value

Row | SMILES | activation factor | activity change, negative = activation
1 | CCOC(=O)C1=CN(Cc2ccco2)S(=O)(=O)NC1c1cccc(OC)c1 (stereo not drawn) | 0.986 | 1.35% (inactive)
2 | O=C(Nc1ccccc1N1CCN(c2ccccc2)CC1)C12CC3CC(CC(C3)C1)C2 | 0.927 | 7.25% (inactive)
3 | COCC(C)NCc1cccc(OC)c1OC (stereo not drawn) | 1.14 | -14.2% (inactive)
4 | COc1ccc(NS(=O)(=O)c2ccc(OC)c(OC)c2)cc1OC | 0.945 | 5.5% (inactive)
5 | Cc1ccc(CNC(=O)c2ccc(NC(=O)CCS(=O)(=O)c3cccs3)cc2)cc1 | 0.978 | 2.15% (inactive)
6 | COc1ccc(C)cc1NC(=O)C1C2C=CC(C2)C1C(=O)O (stereo not drawn) | 0.955 | 4.55% (inactive)
7 | O=C(CCS(=O)(=O)c1cccc2nonc12)NC1CCCCCC1 | 1.11 | -10.6% (inactive)
8 | O=C(Nc1cccc(F)c1)c1ccccc1 | 1.01 | -0.8% (inactive)
9 | CCOC(=O)c1cccc(NC(=O)Nc2ccc(OCC)cc2)c1 | 1.88 | -87.6% (inactive)
10 | C[C@@H]1CN([C@H](C)CO)C(=O)c2cc(NC(=O)Nc3ccc(F)cc3)ccc2O[C@H]1CN(C)C(=O)Nc1ccc(C(F)(F)F)cc1 | 1.57 | -57.4% (inactive)
11 | Cc1cc(NC(=O)CC23CC4CC(C2)CC(CC(=O)Nc2cc(C)on2)(C4)C3)no1 | 1.02 | -1.55% (inactive)
12 | CCSc1nc(N)c2c(C)c(C)sc2n1 | 1.11 | -10.9% (inactive)
13 | Cc1cc(C)c(NC(=S)NC(NC(=O)c2ccccc2)C(Cl)(Cl)Cl)c(C)c1 (stereo not drawn) | 1.28 | -28.3% (inactive)
14 | Cc1ccc(SCC(=O)Nc2ccc(N3CCN(C)CC3)c(F)c2)c(C)c1 | 1.13 | -13% (inactive)
15 | C#CCOCCOCCOCCNc1nc(N2CCN(C(=O)CCCCCCCCCCNC(=O)[C@@H](CCSC)n3cc(CCO)nn3)CC2)nc(N2CCN(C(=O)CCCCCCCCCCNC(=O)[C@H](CCSC)n3cc(CCO)nn3)CC2)n1 | 1.78 | -77.9% (inactive)
16 | O=C(Nc1ccc(Cl)c(Cl)c1)N1CCSCC1 | 1.13 | -13.4% (inactive)
17 | COc1ccc(C(=O)Nc2cccc(C(C)=O)c2)c(OC)c1OC | 0.951 | 4.95% (inactive)
18 | C#CCOCCOCCOCCNc1nc(N2CCN(C(=O)CCCCCCCCCCNC(=O)[C@@H](CCC(=O)O)n3cc(CCCCCN)nn3)CC2)nc(N2CCN(C(=O)CCCCCCCCCCNC(=O)[C@H]([C@@H](C)CC)n3cc(CCCCCN)nn3)CC2)n1 | 2.75 | -176% (active)
19 | FC(F)Sc1ccc(NC(=S)NC2CCCC2)cc1 | 1.23 | -22.6% (inactive)
20 | C[C@H]1CN([C@@H](C)CO)C(=O)c2cccc(NC(=O)Nc3ccc(C(F)(F)F)cc3)c2O[C@@H]1CN(C)S(=O)(=O)c1ccc(Cl)cc1 | 1.47 | -46.7% (inactive)
21 | CC(NC(=S)NCc1ccc(F)cc1)C12CC3CC(CC(C3)C1)C2 (stereo not drawn) | 4.19 | -319% (active)
22 | CC(C)OC(=O)c1cccc(NC(=O)c2ccccc2)c1 | 0.988 | 1.25% (inactive)
23 | Cn1nnnc1SCC(=O)N1CCN(c2ccc(Cl)cc2)CC1 | 1.06 | -5.85% (inactive)
24 | CC(O)c1nc2ccccc2n1Cc1nnc(-c2ccc(Cl)cc2)o1 (stereo not drawn) | 0.857 | 14.3% (inactive)
25 | Cc1cccc(C2=NN(c3ccccc3)[C@@H](C(=O)N3CCOC3=O)[C@@H]2c2ccccc2)c1 | 0.97 | 3% (inactive)

Row | SMILES | activation factor | activity change, negative = activation
26 | O=C(Nc1cccc(Cl)c1)NC1(C(=O)NCc2cccs2)CCCCC1 | 1.62 | -61.7% (inactive)
27 | Cc1ccc(NC(=O)NC2(C(=O)NCc3ccccc3)CCCCC2)cc1 | 2.31 | -131% (active)
28 | O=C(Nc1cccc(-c2cccc(F)c2)c1)C1CCN(C2CCC2)CC1 | 2.55 | -155% (active)
29 | O=C(Nc1cccc(Cl)c1)NC1CC2CCC1C2 (stereo not drawn) | 2.64 | -164% (active)
30 | CCOC(=O)c1ccc(NC(=O)Nc2ccc(F)cc2)cc1 | 1.67 | -66.6% (inactive)
31 | O=C(NCc1ccccc1)NC1(C(=O)N2CCCC2)CCCCC1 | 0.94 | 6% (inactive)
32 | O=C(NC1CCN(Cc2ccc(Cl)cc2)CC1)c1cn(-c2ccccc2)nc1-c1cccnc1 | 1.6 | -60.3% (inactive)
33 | CCOc1ccc(CCNC(=O)c2cc(-c3ccccc3)c(N3CCOCC3)s2)cc1OCC | 1.74 | -73.9% (inactive)
34 | O=C(Nc1ccc(OC(F)F)cc1)Nc1cccc(C(F)(F)F)c1 | 1.99 | -99.2% (active)
35 | CC(C)c1ccc(CN2CCC(C(=O)NCc3cccnc3)CC2)cc1 | 1.04 | -4.3% (inactive)
36 | Cc1cc2cc(CNC(=S)NCc3ccccc3)ccc2n1C | 1.2 | -20% (inactive)
37 | COCCCNC(=O)C[C@H]1C[C@H](C(=O)N2CCCCC2)[C@@]2(CCc3ccccc3)c3[nH]c4ccc(Cl)cc4c3CCN2C1=O | 1.2 | -19.7% (inactive)
38 | Cc1cccc(C2=NN(c3ccccc3)[C@H](CO)[C@H]2c2ccccc2)c1 | 2.07 | -107% (active)
39 | CN1CCN(CCc2nc3cc(NC(=O)COc4ccccc4)ccc3n2C)CC1 | 0.96 | 4.05% (inactive)
40 | O=C(CN1CCN(Cc2ccccc2Cl)C1=O)NCc1ccco1 | 0.935 | 6.45% (inactive)
41 | CC[C@@H]1C(c2cccc(C)c2)=NN(c2ccccc2)[C@H]1C(=O)N1CCOC1=O | 1.14 | -14.2% (inactive)
42 | Cc1ccc(C(=O)NC(C)c2nc3ccccc3n2CC(=O)Nc2c(C)cc(C)cc2C)cc1 (stereo not drawn) | 1.1 | -10.2% (inactive)
43 | CC(C)CCNC(=O)NC(=O)CSc1nnc(COc2ccccc2Cl)o1 | 1.04 | -4.3% (inactive)
44 | Cc1ccc(CNC(=O)Nc2ccc3c(c2)N(C)C(=O)CS3)cc1 | 1.78 | -78% (inactive)
45 | O=C(Nc1cccc(-c2cccc(Cl)c2)c1)C1CCN(Cc2ccon2)CC1 | 1.73 | -73.1% (active)
46 | NS(=O)(=O)c1cc(C(=O)NC2CCSc3ccccc32)ccc1Cl (stereo not drawn) | 0.16 | 84% (inactive)
47 | Cc1ccc2oc(-c3ccc(NC(=O)c4ccc5c(c4)OCO5)cc3)nc2c1 | 0.944 | 5.6% (inactive)
48 | O=C(CC1Sc2ccccc2NC1=O)OCC(=O)N1CCc2ccccc21 (stereo not drawn) | 1.11 | -10.6% (inactive)
49 | COc1cc2oc(=O)cc(-c3ccc(-c4ccc(F)c(Cl)c4)cc3)c2c(OC)c1OC | 0.913 | 8.7% (inactive)
